Legend:
Settings in all cases: concentration: 1 μM, replicates: in singlicate; n = 1
[1] = tested on: PIKFYVE
[2] = tested on: PIM1
[3] = tested on: PIM2
[4] = tested on: PIM3
[5] = tested on: PIP5K1A
[6] = tested on: PIP5K1C
[7] = tested on: PIP5K2B
[8] = tested on: T1, PIP5K2C
T1 construct: gene PIP4K2C

[9] = tested on: T2, PKAC-alpha
T2 construct: gene PRKACA

[10] = tested on: T3, PKAC-beta
T3 construct: gene PRKACB

[11] = tested on: PKMYT1
[12] = tested on: PKN1
[13] = tested on: PKN2
[14] = tested on: PLK1
[15] = tested on: PLK2
[16] = tested on: PLK3
[17] = tested on: PLK4
[18] = tested on: PRKCD
[19] = tested on: PRKCE
[20] = tested on: PRKCH
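Also: KINOMEscan kinase panel screen.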

| Compound | %Inh [1] [%] | %Inh [2] [%] | %Inh [3] [%] | %Inh [4] [%] | %Inh [5] [%] | %Inh [6] [%] | %Inh [7] [%] | %Inh [8] [%] | %Inh [9] [%] | %Inh [10] [%] | %Inh [11] [%] | %Inh [12] [%] | %Inh [13] [%] | %Inh [14] [%] | %Inh [15] [%] | %Inh [16] [%] | %Inh [17] [%] | %Inh [18] [%] | %Inh [19] [%] | %Inh [20] [%] |
| --- | --- | --- | --- | --- | --- | --- | --- | --- | --- | --- | --- | --- | --- | --- | --- | --- | --- | --- | --- | --- |
| O=C1Cc2cc(Nc3nc(NCc4cccc(S(=O)(=O)C(F)(F)F)c4)ncc3C(F)(F)F)ccc2N1 | 6 | 100 | 0 | 6 | 13 | 3 | 20 | 0 | 0 | 7 | 17 | 0 | 0 | 0 | 5 | 1 | 4 | 17 | 23 | 0 |
| Fc1ccc(-c2ncn(CCCN3CCOCC3)c2-c2cccnc2)cc1 [SB-211743] | 0 | 12 | 2 | 0 | 5 | 0 | 5 | 0 | 0 | 25 | 0 | 0 | 13 | 0 | 0 | 15 | 0 | 6 | 0 | 0 |
| Cc1nnc(-c2ccc3ncc(-c4ccc(S(C)=O)cc4)n3c2)o1 (stereo not shown) | 0 | 0 | 2 | 0 | 2 | 0 | 39 | 0 | 2 | 8 | 3 | 0 | 0 | 0 | 11 | 12 | 0 | 14 | 0 | 0 |
| Cn1ccc2ncnc(Oc3ccc(NC(=O)Nc4ccncc4)c(Cl)c3)c21 | 8 | 0 | 13 | 1 | 24 | 5 | 11 | 0 | 1 | 2 | 2 | 0 | 0 | 0 | 8 | 0 | 0 | 6 | 0 | 16 |
| O=C1NC(=O)C(N2CCc3ccccc32)=C1c1cccc(Cl)c1 [SB-408010] | 4 | 16 | 9 | 6 | 0 | 39 | 0 | 0 | 11 | 14 | 20 | 0 | 3 | 27 | 0 | 4 | 25 | 0 | 19 | 13 |
| O=C(c1ccc(-c2cc(-c3c[nH]nc3-c3ccccn3)ccn2)cc1)N1CCOCC1 [GW812171] | 0 | 24 | 0 | 15 | 0 | 0 | 0 | 67 | 0 | 3 | 6 | 0 | 0 | 0 | 14 | 28 | 0 | 12 | 14 | 0 |
| COc1cc2c(cc1OCCN1CCN(C)CC1)ncc1c3ccc(C#N)cc3[nH]c21 | 64 | 34 | 90.9 | 63 | 57 | 55 | 94.8 | 35 | 0 | 0 | 0 | 56 | 25 | 0 | 16 | 16 | 0 | 1 | 0 | 0 |
| COc1ccc(Nc2nccc(N3CCC(NC(=O)Nc4cc(C)ccc4C)C3)n2)cc1 (stereo not shown) [GSK1379741] | 0 | 0 | 0 | 0 | 1 | 25 | 10 | 9 | 0 | 0 | 0 | 0 | 0 | 0 | 0 | 0 | 0 | 0 | 13 | 0 |
| Cc1cn2c(=O)cc(N3CCOCC3)nc2n1Cc1cccc(Cl)c1Cl [GSK2334006] | 50 | 10 | 0 | 0 | 0 | 30 | 0 | 10 | 3 | 29 | 12 | 33 | 0 | 24 | 0 | 0 | 0 | 0 | 13 | 28 |
| O=C(NCCNc1ccnc(Nc2ccc(F)cc2)n1)c1cc2ccccc2s1 [GSK1379874] | 0 | 0 | 0 | 0 | 0 | 0 | 8 | 42 | 0 | 0 | 0 | 0 | 0 | 0 | 0 | 0 | 0 | 0 | 5 | 17 |
| COC(=O)Nc1nc2cc(Oc3ccc(NC(=O)Nc4cc(F)ccc4F)cc3)ccc2[nH]1.Cl [GW701424] | 31 | 13 | 0 | 2 | 41 | 9 | 14 | 40 | 0 | 0 | 0 | 0 | 0 | 0 | 0 | 0 | 0 | 0 | 12 | 5 |

From article PMC5540273 (PLoS ONE, 2017)
